Assay outcomes as filed in PubChem BioAssay.
Vaccinia Venus: inhibitors of vaccinia virus (Venus reporter); Potency, µM (titrated, usually from 36.5 µM), inactives show at the highest dose activity change, negative = inhibition, actives largely listed as inhibitors; 0.46% of 330,000 active; Vaccinia virus Venus reporter expression, fluorescence; AID 720580; calls by dose curve; tested in A549 cells; note: potency is the fitted concentration of half-maximal effect; % is set by controls: 0 for no effect and ±100 for the full control effect; nearly all actives have a fitted effect of over 30% in size
CHX counter: counter-screen hit for Shiga toxin inhibitors, cycloheximide; cell reporter, cycloheximide protein synthesis inhibition counterscreen; max response, %; 12% of 300,000 active; AID 2314; in the data active = max response mostly above about 13%, no sharp cut-off; inactive = mostly below about 14%; note: read at 38.3 µM for the half of the compounds with a filed dose; 0% is about no effect
Vaccinia mCherry: inhibitors of vaccinia virus infection (mCherry reporter signal); Vaccinia virus mCherry reporter infection, fluorescence; Potency, µM (top dose mostly 36.5 µM), inactives show at the highest dose activity change, negative = inhibition, usual class: inhibitors; 0.63% of 310,000 active; AID 720579; calls by dose curve; tested in A549 cells; note: potency is the fitted concentration of half-maximal effect; % is set by controls: 0 for no effect and ±100 for the full control effect; nearly all actives have a fitted effect of over 35% in size
Lassa entry inh: inhibitors of Lassa virus binding or cell entry; Lassa virus pseudotype entry inhibition, cell reporter; Potency, µM (titrated, usually from 37.9 µM), for the others: at the highest dose activity change, negative = inhibition, most hits filed as inhibitors; 1.2% of 300,000 active; AID 540256; calls by dose curve; tested in HEK293 cells; note: potency is the fitted concentration of half-maximal effect; % is set by controls: 0 for no effect and ±100 for the full control effect; nearly all actives have a fitted effect of over 50% in size
Marburg entry inh: Marburg virus entry inhibition; Marburg virus pseudotyped entry inhibition, cell reporter; Potency, µM (series often up to 37.8 µM), for the others: top-dose activity change, negative = inhibition, actives largely listed as inhibitors; 1.8% of 300,000 active; calls by dose curve; tested in HEK293 cells; note: potency is the fitted concentration of half-maximal effect; % is set by controls: 0 for no effect and ±100 for the full control effect
Shiga toxin inh: blocks Shiga toxin action in Vero cells. Vero cells, Shiga toxin protein synthesis inhibition reporter. inhibition, % at 38.7 µM. 9.2% of 290,000 active. AID 2315; in the data active = inhibition mostly above about 28%, no sharp cut-off; inactive = mostly below about 43%; note: 0% is about no effect
Starred values were filed as active, the others as inactive; i = inactive; ? = inconclusive; . = no result shown; + = active, no number; [ ] = dose if it differs, or a comment. The entries come from a sample that favours hits as a whole.

SMILES	Vaccinia Venus	CHX counter	Vaccinia mCherry	Lassa entry inh	Marburg entry inh	Shiga toxin inh
Cc1ccc(-n2ncc3c(NCc4ccccc4)ncnc32)cc1Cl	-7.7%	.	-5.8%	17.0%[46.1 µM]	.	.
Cn1cccc1C(=O)NCCc1ccc(Cl)cc1	.	46.1*	.	.	.	124.8*
CC(=O)NCCNC(=O)c1ccc(NC2=NC3CS(=O)(=O)CC3S2)cc1 (configuration not stated)	-1.2%	-0.8	-12.3%	-3.7%	2.9%[46.1 µM]	-28.9
CCn1c(=O)c(CCC(=O)N2CCN(c3ccccn3)CC2)c(C)c2c(C)nn(-c3cccc(C)c3)c21	.	-0.4	.	.	.	-2.9
CC(C)CN1C(=O)N[C@@](NC(=O)c2cccnc2)(C(F)(F)F)C1=O	.	.	.	.	18.5%	.
CN(C)Cc1ccccc1Sc1ccccc1Br	1.3%	-4.2	i	15.3%	0.1%	-1.5
Cc1cc(NC(=O)c2ccccc2)ncc1NC(=O)c1cccs1	-10.4%	40.2*	19.8%	.	.	123.9*
CCS(=O)(=O)Nc1cccc(C2=NN(S(C)(=O)=O)C(c3cccs3)C2)c1 (configuration not stated)	.	-4.7	.	.	.	5.3
Cc1nc(S[C@@H]2C=CS(=O)(=O)C2)n[nH]1	.	.	.	.	0.1%	.
COCCNC(=O)Cn1ncc2c(C)n(Cc3ccc(C)cc3)c(C)c2c1=O	0.9%	.	7.2%	-2.7%[46.1 µM]	-28.4%[46.1 µM]	.
Cc1c2cnn(CC(=O)O)c(=O)c2c(C)n1Cc1ccccc1	1.7%	-8.3	i	.	.	-12.6
O=C(COc1ccccc1Cl)NCc1ccncc1	.	32.0*	.	19.5%	16.3%	76.6
COC(=O)c1cc(CNC(=O)c2ccccc2)cc(NC(=O)c2ccccc2OC)c1	-3.9%	.	-13.6%	.	.	.
COc1cc2c(cc1NC(=O)C(C)Oc1ccccc1)oc1ccccc12 (configuration not stated)	-11.8%	.	-15.3%	14.1%[46.1 µM]	?	.
Cc1ccc2oc(C(=O)NCC3CCOCC3)c(C)c2c1	.	21.1	.	.	.	59.2*
CC(C)(C)c1nnc(SCC(=O)c2ccccc2)n(N)c1=O	-11.0%	56.8*	-13.7%	2.3%	?	63.5*
Cc1ccc(C(=O)Nc2ccc3c(c2)OCO3)cc1	-23.2%	25.4*	-27.3%	?	?	55.5
Fc1ccc(-c2nc3n(n2)Cc2ccccc2-3)cc1	-14.7%	42.2*	.	12.6µM*	?	66.2*
COCc1nnc(NC(=O)c2cccc(NC(=O)c3ccccc3)c2)s1	-16.9%	-2.5	-3.4%	-6.0%	?	2.9
CCCCC(=O)Nc1ccc(NC(=O)c2ccco2)cn1	-3.1%	20.0*	-15.5%	-8.7%	?	67.4
O=C1NCCN(Cc2ccc(Cl)c(F)c2)C1CC(=O)N1CCCCO1 (configuration not stated)	-9.9%	-2.2	i	.	.	14.9
CC(C)(C)OC(=O)N1CCC(CC2CC(c3ccc(Cl)cc3)=NO2)(C(=O)NCC2CCCCC2)CC1 (configuration not stated)	?	32.1*	-26.0%	.	.	46.6*
CCN(CC)S(=O)(=O)c1ccc2oc(C(=O)Nc3ccc(OC)cc3OC)c(C)c2c1	-14.8%	-4.3	-6.5%	6.51µM*	?	41.3
CN(C)CCNC(=O)c1cc2c(s1)-c1ccccc1OC2	?	40.2*	-26.3%	.	.	46.6*
Cc1cccc(NC(=O)CSc2ccc(-c3cccs3)nn2)c1C	-9.1%	13.3*	i	6.9%	?	10.8
SMILES	Vaccinia Venus	CHX counter	Vaccinia mCherry	Lassa entry inh	Marburg entry inh	Shiga toxin inh
c1csc(-c2ccc(N3CCOCC3)nn2)c1	.	25.5*	.	.	.	26.9
O=C(CN1CCC(C(=O)c2ccc(Cl)cc2)CC1)Nc1ccc2c(c1)OCCO2	.	16.9*	.	?	?	29.9
CC1(C)CC(NC(=O)C2=C(C(=O)NC3CC(C)(C)NC(C)(C)C3)CCCC2)CC(C)(C)N1	.	.	.	.	-17.0%	.
Cc1cc(C)c(NC(=O)C(=O)NCC(c2cccnc2)N2CCN(c3ccccc3F)CC2)c(C)c1 (configuration not stated)	-13.9%	.	-13.2%	-18.4%[46.1 µM]	.	.
CCOC(=O)N/N=C/c1cc(C)n(-c2ccccc2)c1C	.	35.0*	.	-22.1%	1.3%	71.2*
Brc1ccccc1-n1nnc(-c2ccnc3ccccc23)n1	?	18.8*	-29.9%	.	.	22.1
CCCCOC(=O)CSC1=C(C#N)[C@H](c2ccc3c(c2)OCO3)CC(=O)N1	.	.	.	.	7.4%	.
O=C(CSc1nc2ccsc2c(=O)n1Cc1ccccc1)NCc1ccco1	.	46.9*	.	-26.4%	-4.7%	+
O=C(O)CSc1ccc2ccccc2n1	13.3%	-1.0	.	-12.5%	?	-4.1
CCOc1ccc(CNC(=S)N/N=C\c2ccc([N+](=O)[O-])cc2)cc1	-18.0%	11.7*	-27.8%	?	14.2%	9.4
COc1ccc([C@]23Cc4cc(OC)c(OC)cc4[C@H](O2)C2=C(CCCC2=O)O3)cc1	.	.	.	.	6.0%[14.2 µM]	.
Cc1c(C(=O)/C=C/N(C)C)nnn1-c1ccc(Cl)c(Cl)c1	.	14.6	.	.	.	43.5
Cc1cc(NC(=O)CSc2nc3ccccc3cc2C#N)no1	-4.0%	17.4	13.3%	8.3%	-14.8%[46.1 µM]	39.0*
COC(=O)Cc1ccc(OCc2ccc(Cl)nc2)cc1	-0.9%	37.4*	13.7%	?	-5.7%[46.1 µM]	51.7*
COc1ccc(NC(=O)c2scc(S(=O)(=O)C(C)C)c2N)cc1	5.3%	34.6*	-13.7%	?	?	74.8*
CC1(C)Cc2c(cnn2-c2ccccc2)C(=O)/C1=N\NC(=O)c1ccccc1O	-8.3%	16.3*	.	-13.0%	-10.5%	32.2
COc1ccc(Cn2ccnc2SCC(=O)NC2CCCC2)cc1	-3.3%	9.2	-15.9%	?	-10.4%	-32.7
CC(=O)N(C(C)=O)c1ccc2c(c1)OCCO2	-4.7%	.	-14.5%	.	.	.
N/C(=N\OC(=O)/C=C/c1ccccc1)c1ccc(Cl)cc1	4.0%	15.5*	i	-5.5%	?	17.5
CCSc1nsc(NC(=O)Nc2cccc(OC)c2)n1	?	28.9*	?	?	11.2µM*	.
CCC(C)NC(=O)c1cn(CC)c2cc(N3CCN(C(=O)c4ccco4)CC3)c(F)cc2c1=O (configuration not stated)	?	8.4	5.01µM*	?	4.4%[46.1 µM]	16.8
COc1ccccc1NC(=O)/C(=C/c1ccncc1)NC(=O)c1ccccc1	-0.1%	-4.9	-7.8%	-5.8%[46.1 µM]	4.4%[46.1 µM]	-6.8
Cc1cccc(N(CC(=O)NCCSCc2ccccc2)S(C)(=O)=O)c1C	?	-6.3	-8.2%	14.0%	4.4%[46.1 µM]	-14.4
Cc1cccc(Cc2nnc(CCC(=O)N(C)C3CCOC3)o2)c1 (configuration not stated)	-6.5%	27.0*	i	2.0%[46.1 µM]	?	71.1*
CO[C@H](C1CCCCC1)[C@H](C)C=CCC(=O)OCCCc1ccccc1	.	.	.	?	5.4%[14.2 µM]	.
